# In article PMC7862700, “An all-to-all approach to the identification of sequence-specific readers for epigenetic DNA modifications on cytosine”:
# Tests used:
# Assay in all cases: DAPPL (digital affinity profiling via proximity ligation, sequencing); 10 mM Tris-HCl pH 7.5, 50 mM NaCl, 1 mM DTT, 4% glycerol, room temperature, 30 min; GST-TFs on glutathione beads, 16-mer random dsDNA library, 0.1% formaldehyde crosslink after washing; high values mean tight binding
# [1] = biological target: T1, FEV (Homo sapiens, UniProt Q99581 1-238); details: protein: recombinant; tags: N-terminal GST; dsDNA, one strand shown
# T1 sequence: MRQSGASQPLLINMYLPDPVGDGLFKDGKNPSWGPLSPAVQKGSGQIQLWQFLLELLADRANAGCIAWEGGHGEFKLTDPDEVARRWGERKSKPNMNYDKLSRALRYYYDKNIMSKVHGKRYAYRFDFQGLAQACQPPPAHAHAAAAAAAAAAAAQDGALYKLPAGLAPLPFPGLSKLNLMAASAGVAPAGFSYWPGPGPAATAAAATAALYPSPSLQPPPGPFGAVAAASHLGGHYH
# In short: (§1)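 Binding signal is defined as a hexamer's read frequency for one factor over its frequency for the tag-only sample. To obtain reads, GST-fused human transcription factors were expressed in yeast, captured on glutathione beads, barcoded with DNA and pooled with that sample. Pools met 200 nmole of a 16-mer random double-stranded DNA library in Tris/NaCl/DTT/glycerol buffer for 30 min at room temperature before washing, 0.1% formaldehyde crosslinking, proximity ligation (BsaI/T4 ligase, 1 h, 37 °C), PCR and Illumina NextSeq500 sequencing.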
# [2] = biological target: ETV5 (Homo sapiens, UniProt P41161 1-510); details: protein: recombinant; tags: N-terminal GST; dsDNA, one strand shown
# ETV5, sequence (P41161 whole entry): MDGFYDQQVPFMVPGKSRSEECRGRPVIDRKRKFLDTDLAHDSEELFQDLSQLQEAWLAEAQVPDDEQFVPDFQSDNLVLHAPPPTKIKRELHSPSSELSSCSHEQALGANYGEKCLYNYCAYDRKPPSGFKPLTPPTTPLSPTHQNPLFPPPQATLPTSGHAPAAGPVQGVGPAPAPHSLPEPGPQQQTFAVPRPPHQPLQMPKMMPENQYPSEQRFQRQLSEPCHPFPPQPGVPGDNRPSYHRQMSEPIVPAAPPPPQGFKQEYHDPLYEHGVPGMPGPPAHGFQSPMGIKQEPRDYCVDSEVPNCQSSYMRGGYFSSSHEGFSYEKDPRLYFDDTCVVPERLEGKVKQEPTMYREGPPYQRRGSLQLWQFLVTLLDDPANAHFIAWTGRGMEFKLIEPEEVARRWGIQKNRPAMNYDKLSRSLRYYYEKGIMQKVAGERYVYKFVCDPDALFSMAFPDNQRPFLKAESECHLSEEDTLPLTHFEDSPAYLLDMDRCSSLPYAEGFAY
# In short: as §1
# [3] = biological target: HSF1 (Homo sapiens, UniProt Q00613 1-529); details: protein: recombinant; tags: N-terminal GST; chain copies: 3; dsDNA, one strand shown
# HSF1, sequence (Q00613 whole entry): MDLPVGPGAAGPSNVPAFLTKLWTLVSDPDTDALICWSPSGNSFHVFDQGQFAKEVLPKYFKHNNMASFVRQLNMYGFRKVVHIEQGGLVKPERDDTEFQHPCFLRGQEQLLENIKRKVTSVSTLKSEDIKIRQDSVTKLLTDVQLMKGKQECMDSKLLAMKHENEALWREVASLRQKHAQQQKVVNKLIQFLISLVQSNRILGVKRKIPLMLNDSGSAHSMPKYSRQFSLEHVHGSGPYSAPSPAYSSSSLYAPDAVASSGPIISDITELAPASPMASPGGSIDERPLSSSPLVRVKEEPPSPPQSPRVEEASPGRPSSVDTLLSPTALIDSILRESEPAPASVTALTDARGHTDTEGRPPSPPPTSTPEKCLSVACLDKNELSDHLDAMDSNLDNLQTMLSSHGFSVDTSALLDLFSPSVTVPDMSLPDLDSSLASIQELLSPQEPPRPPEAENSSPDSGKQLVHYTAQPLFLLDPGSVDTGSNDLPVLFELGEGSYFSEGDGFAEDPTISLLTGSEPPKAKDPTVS
# In short: as §1
# [4] = biological target: T2, SPIC (Homo sapiens, UniProt Q8N5J4 1-248); details: protein: recombinant; tags: N-terminal GST; dsDNA, one strand shown
# T2 sequence: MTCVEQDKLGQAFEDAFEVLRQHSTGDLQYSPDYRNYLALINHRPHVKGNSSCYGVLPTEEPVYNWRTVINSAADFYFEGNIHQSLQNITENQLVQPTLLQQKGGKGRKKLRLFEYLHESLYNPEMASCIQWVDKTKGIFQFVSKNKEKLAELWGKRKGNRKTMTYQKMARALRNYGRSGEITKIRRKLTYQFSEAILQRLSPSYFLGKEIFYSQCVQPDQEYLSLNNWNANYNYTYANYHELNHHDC
# In short: as §1
# [5] = biological target: ELF4 (Homo sapiens, UniProt Q99607 1-663); details: protein: recombinant; tags: N-terminal GST; dsDNA, one strand shown
# ELF4, sequence (Q99607 whole entry): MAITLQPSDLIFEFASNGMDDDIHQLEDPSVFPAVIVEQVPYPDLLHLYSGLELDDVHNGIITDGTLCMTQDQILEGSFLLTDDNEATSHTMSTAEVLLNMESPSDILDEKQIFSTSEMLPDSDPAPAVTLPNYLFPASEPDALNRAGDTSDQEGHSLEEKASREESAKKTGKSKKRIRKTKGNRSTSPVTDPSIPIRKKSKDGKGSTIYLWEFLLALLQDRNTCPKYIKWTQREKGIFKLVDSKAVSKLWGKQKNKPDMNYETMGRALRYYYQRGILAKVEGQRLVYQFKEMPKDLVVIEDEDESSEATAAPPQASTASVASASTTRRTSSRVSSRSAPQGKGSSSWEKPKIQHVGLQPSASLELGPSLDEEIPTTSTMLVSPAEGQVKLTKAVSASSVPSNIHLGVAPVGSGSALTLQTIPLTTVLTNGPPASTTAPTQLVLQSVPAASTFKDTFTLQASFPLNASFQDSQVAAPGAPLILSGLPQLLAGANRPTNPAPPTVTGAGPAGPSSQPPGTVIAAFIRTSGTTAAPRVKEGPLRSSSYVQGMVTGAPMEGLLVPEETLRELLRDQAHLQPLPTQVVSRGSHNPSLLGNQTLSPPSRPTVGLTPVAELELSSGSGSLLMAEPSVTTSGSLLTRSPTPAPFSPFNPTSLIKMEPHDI
# In short: as §1
# [6] = biological target: T3, ELK4 (Homo sapiens, UniProt P28324-2 1-405); details: protein: recombinant; tags: N-terminal GST; dsDNA, one strand shown
# T3 sequence: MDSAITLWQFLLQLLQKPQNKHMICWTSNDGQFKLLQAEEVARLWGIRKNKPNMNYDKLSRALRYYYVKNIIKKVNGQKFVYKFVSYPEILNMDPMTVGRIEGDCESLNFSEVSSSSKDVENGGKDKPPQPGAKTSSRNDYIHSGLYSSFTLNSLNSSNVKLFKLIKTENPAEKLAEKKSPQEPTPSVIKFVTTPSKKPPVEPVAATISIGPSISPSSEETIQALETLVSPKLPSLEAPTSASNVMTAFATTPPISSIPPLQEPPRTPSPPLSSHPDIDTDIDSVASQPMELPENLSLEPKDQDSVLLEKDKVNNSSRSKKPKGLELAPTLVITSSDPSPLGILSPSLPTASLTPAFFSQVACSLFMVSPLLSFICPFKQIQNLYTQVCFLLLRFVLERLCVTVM
# In short: as §1
# [7] = biological target: T4, ETV2 (Homo sapiens, UniProt O00321 1-342); details: protein: recombinant; tags: N-terminal GST; dsDNA, one strand shown
# T4 sequence: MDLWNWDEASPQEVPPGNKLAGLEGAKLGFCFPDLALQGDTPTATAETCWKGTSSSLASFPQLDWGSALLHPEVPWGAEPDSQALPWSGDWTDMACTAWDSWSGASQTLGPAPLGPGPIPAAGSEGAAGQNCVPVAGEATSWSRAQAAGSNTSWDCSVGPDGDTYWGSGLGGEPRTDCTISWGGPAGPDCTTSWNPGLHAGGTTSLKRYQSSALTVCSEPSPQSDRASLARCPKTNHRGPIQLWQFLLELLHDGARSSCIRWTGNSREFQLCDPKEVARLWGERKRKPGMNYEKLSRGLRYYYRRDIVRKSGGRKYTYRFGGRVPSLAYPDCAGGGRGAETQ
# In short: as §1
# [8] = biological target: T5, ELF3 (Homo sapiens, UniProt P78545 1-371); details: protein: recombinant; tags: N-terminal GST; dsDNA, one strand shown
# T5 sequence: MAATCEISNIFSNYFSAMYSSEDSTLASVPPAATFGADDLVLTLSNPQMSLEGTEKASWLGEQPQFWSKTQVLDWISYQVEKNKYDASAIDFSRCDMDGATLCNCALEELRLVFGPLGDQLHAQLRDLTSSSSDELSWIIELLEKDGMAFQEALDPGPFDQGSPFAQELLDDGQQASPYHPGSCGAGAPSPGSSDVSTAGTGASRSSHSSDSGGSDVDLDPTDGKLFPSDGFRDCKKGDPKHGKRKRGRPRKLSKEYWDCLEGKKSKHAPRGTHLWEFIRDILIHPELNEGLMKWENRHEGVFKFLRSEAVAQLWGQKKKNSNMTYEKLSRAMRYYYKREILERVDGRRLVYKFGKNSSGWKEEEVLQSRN
# In short: as §1
# [9] = biological target: CRX (Homo sapiens, UniProt O43186 1-299); details: protein: recombinant; tags: N-terminal GST; dsDNA, one strand shown
# CRX, sequence (O43186 whole entry): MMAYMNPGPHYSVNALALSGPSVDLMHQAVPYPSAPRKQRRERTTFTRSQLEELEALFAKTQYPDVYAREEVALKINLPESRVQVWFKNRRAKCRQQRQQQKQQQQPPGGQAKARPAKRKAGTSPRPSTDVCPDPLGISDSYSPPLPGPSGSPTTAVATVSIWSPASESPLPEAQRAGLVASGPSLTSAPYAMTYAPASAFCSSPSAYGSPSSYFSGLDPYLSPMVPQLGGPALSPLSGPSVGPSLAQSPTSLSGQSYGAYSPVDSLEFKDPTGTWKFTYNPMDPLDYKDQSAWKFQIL
# In short: as §1
# [10] = biological target: ETV1 (Homo sapiens, UniProt P50549 1-477); details: protein: recombinant; tags: N-terminal GST; dsDNA, one strand shown
# ETV1, sequence (P50549 whole entry): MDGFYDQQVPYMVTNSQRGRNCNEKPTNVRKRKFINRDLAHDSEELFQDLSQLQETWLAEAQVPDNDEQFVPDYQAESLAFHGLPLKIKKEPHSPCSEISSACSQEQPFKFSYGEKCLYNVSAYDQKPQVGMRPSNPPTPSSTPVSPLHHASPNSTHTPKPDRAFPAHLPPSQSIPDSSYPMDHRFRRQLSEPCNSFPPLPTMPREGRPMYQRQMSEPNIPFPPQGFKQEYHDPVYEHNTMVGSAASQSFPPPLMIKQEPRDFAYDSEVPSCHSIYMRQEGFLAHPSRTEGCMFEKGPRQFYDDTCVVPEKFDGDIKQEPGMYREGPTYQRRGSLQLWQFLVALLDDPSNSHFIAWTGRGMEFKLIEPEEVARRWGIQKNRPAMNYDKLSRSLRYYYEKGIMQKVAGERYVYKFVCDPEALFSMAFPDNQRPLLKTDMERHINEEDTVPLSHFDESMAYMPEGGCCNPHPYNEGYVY
# In short: as §1
# [11] = biological target: T6, ERF (Homo sapiens, UniProt P50548 1-548); details: protein: recombinant; tags: N-terminal GST; dsDNA, one strand shown
# T6 sequence: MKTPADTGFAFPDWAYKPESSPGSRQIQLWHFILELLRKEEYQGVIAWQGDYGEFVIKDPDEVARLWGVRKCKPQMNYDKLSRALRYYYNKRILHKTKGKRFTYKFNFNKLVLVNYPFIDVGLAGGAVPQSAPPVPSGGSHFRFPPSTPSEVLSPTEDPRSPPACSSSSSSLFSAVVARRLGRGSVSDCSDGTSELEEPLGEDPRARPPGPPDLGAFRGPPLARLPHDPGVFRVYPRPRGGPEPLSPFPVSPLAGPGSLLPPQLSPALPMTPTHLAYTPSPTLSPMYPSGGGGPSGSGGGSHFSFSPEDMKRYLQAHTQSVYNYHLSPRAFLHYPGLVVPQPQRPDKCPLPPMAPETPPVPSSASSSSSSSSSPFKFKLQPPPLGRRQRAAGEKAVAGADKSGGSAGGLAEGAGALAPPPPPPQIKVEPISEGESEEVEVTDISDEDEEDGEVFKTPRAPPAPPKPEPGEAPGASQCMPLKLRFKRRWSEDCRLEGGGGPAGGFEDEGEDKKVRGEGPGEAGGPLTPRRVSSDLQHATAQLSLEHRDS
# In short: as §1
# [12] = biological target: T7, ETV3L (Homo sapiens, UniProt Q6ZN32 1-361); details: protein: recombinant; tags: N-terminal GST; dsDNA, one strand shown
# T7 sequence: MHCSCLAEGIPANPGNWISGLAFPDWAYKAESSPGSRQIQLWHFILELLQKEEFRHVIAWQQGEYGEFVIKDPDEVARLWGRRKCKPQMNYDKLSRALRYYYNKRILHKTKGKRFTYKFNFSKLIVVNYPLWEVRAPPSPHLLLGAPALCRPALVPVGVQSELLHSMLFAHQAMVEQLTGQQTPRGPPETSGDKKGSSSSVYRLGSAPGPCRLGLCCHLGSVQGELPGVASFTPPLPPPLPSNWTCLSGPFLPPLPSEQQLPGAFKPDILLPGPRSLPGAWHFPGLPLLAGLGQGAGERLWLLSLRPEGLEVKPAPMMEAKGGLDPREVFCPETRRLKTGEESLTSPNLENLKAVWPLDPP
# In short: as §1
# [13] = biological target: T8, ETS2 (Homo sapiens, UniProt P15036 1-469); details: protein: recombinant; tags: N-terminal GST; dsDNA, one strand shown
# T8 sequence: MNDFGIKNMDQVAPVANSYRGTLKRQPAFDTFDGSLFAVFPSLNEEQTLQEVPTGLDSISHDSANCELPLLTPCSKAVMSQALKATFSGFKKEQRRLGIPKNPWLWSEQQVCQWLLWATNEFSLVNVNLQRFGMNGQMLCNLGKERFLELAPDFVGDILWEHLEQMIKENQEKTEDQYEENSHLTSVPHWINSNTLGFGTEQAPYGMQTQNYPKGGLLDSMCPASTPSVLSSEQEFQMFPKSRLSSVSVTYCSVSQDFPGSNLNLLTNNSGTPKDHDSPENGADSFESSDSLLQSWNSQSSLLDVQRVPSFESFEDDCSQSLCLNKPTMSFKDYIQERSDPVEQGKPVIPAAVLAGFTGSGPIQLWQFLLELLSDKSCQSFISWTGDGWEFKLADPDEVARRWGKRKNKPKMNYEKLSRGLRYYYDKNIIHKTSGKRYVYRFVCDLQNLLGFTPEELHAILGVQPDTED
# In short: as §1
# [14] = biological target: T9, SPDEF (Homo sapiens, UniProt O95238 1-335); details: protein: recombinant; tags: N-terminal GST; dsDNA, one strand shown
# T9 sequence: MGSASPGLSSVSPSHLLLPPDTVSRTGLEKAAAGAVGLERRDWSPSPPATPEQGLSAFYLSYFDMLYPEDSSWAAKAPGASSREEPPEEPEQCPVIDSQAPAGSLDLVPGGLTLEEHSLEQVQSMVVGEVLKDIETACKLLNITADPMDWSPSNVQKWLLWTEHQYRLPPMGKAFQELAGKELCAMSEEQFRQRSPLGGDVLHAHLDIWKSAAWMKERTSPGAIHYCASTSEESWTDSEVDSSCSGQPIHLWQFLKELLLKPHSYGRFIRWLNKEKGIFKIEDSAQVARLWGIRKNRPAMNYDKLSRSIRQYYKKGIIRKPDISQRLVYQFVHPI
# In short: as §1
# [15] = biological target: T10, ETV7 (Homo sapiens, UniProt Q9Y603 1-341); details: protein: recombinant; tags: N-terminal GST; dsDNA, one strand shown
# T10 sequence: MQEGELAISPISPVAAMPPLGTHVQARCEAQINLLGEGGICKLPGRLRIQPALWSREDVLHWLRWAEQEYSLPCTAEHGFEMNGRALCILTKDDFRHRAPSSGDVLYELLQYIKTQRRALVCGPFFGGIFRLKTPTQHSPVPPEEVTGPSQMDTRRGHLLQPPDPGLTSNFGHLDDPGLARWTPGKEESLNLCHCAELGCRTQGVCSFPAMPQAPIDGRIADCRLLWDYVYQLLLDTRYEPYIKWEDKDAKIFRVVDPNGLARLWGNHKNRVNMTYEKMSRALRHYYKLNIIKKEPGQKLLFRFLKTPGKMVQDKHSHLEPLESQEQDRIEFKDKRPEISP
# In short: as §1
# [16] = biological target: T11, ELF5 (Homo sapiens, UniProt Q9UKW6-2 1-255); details: protein: recombinant; tags: N-terminal GST; dsDNA, one strand shown
# T11 sequence: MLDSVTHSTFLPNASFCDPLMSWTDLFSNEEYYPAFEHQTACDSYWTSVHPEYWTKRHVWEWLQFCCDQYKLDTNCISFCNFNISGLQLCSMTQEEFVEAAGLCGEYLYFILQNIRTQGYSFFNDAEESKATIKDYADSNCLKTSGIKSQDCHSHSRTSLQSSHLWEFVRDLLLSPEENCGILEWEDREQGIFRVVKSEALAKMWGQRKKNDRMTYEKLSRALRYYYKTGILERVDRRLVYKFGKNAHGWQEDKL
# In short: as §1
# [17] = biological target: T12, ETV3 (Homo sapiens, UniProt P41162-2 1-143); details: protein: recombinant; tags: N-terminal GST; dsDNA, one strand shown
# T12 sequence: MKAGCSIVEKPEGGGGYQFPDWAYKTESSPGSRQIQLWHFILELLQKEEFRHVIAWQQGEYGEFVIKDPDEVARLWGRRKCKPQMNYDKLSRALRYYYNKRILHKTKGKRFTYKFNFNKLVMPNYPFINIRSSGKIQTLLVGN
# In short: as §1
# [18] = biological target: ETV6 (Homo sapiens, UniProt P41212 1-452); details: protein: recombinant; tags: N-terminal GST; dsDNA, one strand shown
# ETV6, sequence (P41212 whole entry): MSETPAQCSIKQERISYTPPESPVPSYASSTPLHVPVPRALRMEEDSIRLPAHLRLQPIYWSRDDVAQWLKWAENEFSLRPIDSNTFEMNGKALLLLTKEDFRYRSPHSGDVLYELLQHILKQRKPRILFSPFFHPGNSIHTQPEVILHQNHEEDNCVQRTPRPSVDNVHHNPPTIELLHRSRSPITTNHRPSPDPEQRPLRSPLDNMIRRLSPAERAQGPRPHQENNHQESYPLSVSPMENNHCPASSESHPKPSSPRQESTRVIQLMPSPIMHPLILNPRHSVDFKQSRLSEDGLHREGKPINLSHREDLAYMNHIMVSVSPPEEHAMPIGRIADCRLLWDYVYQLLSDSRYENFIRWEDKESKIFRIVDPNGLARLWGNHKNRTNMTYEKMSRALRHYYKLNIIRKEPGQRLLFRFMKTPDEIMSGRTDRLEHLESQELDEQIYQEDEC
# In short: as §1
sequence,measurement,setting,value
AGCTAT,binding signal,[1],"1.16 fold enrichment (6-mer frequency, TF over GST control)"
same,binding signal,[2],"1.16 fold enrichment (6-mer frequency, TF over GST control)"
same,binding signal,[3],"1.12 fold enrichment (6-mer frequency, TF over GST control)"
same,binding signal,[4],"1.15 fold enrichment (6-mer frequency, TF over GST control)"
same,binding signal,[5],"1.15 fold enrichment (6-mer frequency, TF over GST control)"
same,binding signal,[6],"1.27 fold enrichment (6-mer frequency, TF over GST control)"
same,binding signal,[7],"1.2 fold enrichment (6-mer frequency, TF over GST control)"
same,binding signal,[8],"1.2 fold enrichment (6-mer frequency, TF over GST control)"
same,binding signal,[9],"1.27 fold enrichment (6-mer frequency, TF over GST control)"
same,binding signal,[10],"1.2 fold enrichment (6-mer frequency, TF over GST control)"
same,binding signal,[11],"1.17 fold enrichment (6-mer frequency, TF over GST control)"
same,binding signal,[12],"1.17 fold enrichment (6-mer frequency, TF over GST control)"
same,binding signal,[13],"1.11 fold enrichment (6-mer frequency, TF over GST control)"
same,binding signal,[14],"1.14 fold enrichment (6-mer frequency, TF over GST control)"
same,binding signal,[15],"1.13 fold enrichment (6-mer frequency, TF over GST control)"
same,binding signal,[16],"1.12 fold enrichment (6-mer frequency, TF over GST control)"
same,binding signal,[17],"1.13 fold enrichment (6-mer frequency, TF over GST control)"
same,binding signal,[18],"1.08 fold enrichment (6-mer frequency, TF over GST control)"
